Source: PubChem BioAssay (several laboratories)
In the library only some 0.62% were active in any assay of this set; here they are far more common.
WNV protease inh – blocks West Nile virus NS2B-NS3 protease activity; P06935; WNV NS2B-NS3 protease, fluorogenic substrate Ex360/Em465; stronger effect = lower value; z-score (test concentration not listed); 0.18% of 65,000 active; AID 577; in the data active = z-score below about -3
mHtt clearance – compounds clearing mutant huntingtin protein | HeLa Exon1htt(103Q)mCFP, aggregate imaging; zero = plate's median compound well | inhibition, % at 1.5 µM | 0.42% of 47,000 active | AID 853;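 active = inhibition of aggregate fluorescence above about 70%, also judged a hit by eye on the cell image, limit read from the data, passing the limit was not always enough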;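 also: cells exposed to compound for three days before fixation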
Cdc25B block – inhibitors of human Cdc25B phosphatase; recombinant Cdc25B, OMFP fluorescence Ex485/Em525; inhibition, %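 (compounds tested at 10 µM final in the well)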; 0.1% of 65,000 active; in the data active = inhibition above about 50%
MMP-13 inhibitor – MMP13 (human) collagenase inhibition; MMP-13 fTHP FRET cleavage, Mca fluorescence; inhibition, % at 4 µM; P45452; 0.07% of 65,000 active; AID 570;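 active = inhibition above the mean of compound-free control plate wells plus 3 SD, cut at about 14% in these data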;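 also: 0% = DMSO wells and 100% = wells with reference MMP-13 inhibitor after basal subtraction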
DUSP1 inh – blocks human MKP-1 phosphatase activity; P28562; recombinant MKP-1, OMFP hydrolysis fluorescence; inhibition, %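 (compounds tested at a single concentration somewhere between 10 and 100 µM)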; 0.15% of 65,000 active; AID 374;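 active = inhibition above about 50%, limit read from the data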;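 also: 0% = DMSO max control wells and 100% = wells with enzyme stopped by NaOH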
Target sequence (P28562 whole entry, looked up): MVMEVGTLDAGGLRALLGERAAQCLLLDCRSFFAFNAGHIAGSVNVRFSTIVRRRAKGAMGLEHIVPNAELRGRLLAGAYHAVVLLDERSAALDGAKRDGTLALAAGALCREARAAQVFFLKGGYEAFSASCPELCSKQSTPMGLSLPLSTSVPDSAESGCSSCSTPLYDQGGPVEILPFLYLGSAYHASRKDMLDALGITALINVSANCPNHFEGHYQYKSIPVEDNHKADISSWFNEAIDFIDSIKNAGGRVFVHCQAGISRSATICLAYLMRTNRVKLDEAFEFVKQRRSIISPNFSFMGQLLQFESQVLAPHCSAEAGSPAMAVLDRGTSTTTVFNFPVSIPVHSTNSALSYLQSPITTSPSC
Active calls of the source: *; ! = a repeat was not active.

What do the screens show for `CC12CCC(C(=O)NCc3ccccc3)(OC1=O)C2(C)C` (stereo not given)?
WNV protease inh: -0.67; Cdc25B block: 0; MMP-13 inhibitor: 2; DUSP1 inh: 5

How did O=c1[nH]c(SCc2cccc(Cl)c2)nc2c1CCCC2 do in these assays?
WNV protease inh: 1.8; mHtt clearance: -14; Cdc25B block: -1; MMP-13 inhibitor: 1; DUSP1 inh: 5

What do the screens show for `COc1ccc(CN2CC(C(=O)NCCCN3CCCCCC3)CC2=O)cc1` (stereo not given)?
WNV protease inh: -0.91; mHtt clearance: -44; Cdc25B block: -26; MMP-13 inhibitor: -4; DUSP1 inh: 4

Results for COC(=O)c1sccc1NC(=O)C12CC3CC(CC(C3)C1)C2 ?
mHtt clearance: 6

What do the screens show for `Cc1ccc(NS(=O)(=O)c2cc(C(=O)O)ccc2Cl)c(C)c1`?
WNV protease inh: 0.12; mHtt clearance: 72*; Cdc25B block: 8; MMP-13 inhibitor: -13; DUSP1 inh: -9

How did CCOc1ccccc1N(CC(=O)NC1CCCC1)C(=O)CCC(=O)Nc1cc(C)on1 do in these assays?
WNV protease inh: -8.6*; mHtt clearance: 30; Cdc25B block: 0; MMP-13 inhibitor: 0; DUSP1 inh: 30

How did O=C(NCCc1ccc(Cl)cc1)C1CCCN(S(=O)(=O)c2cnc[nH]2)C1 (stereo not given) do in these assays?
WNV protease inh: 0.88; Cdc25B block: -8; MMP-13 inhibitor: 1; DUSP1 inh: -2

Results for Cc1ccc(CCNC(=O)C2CCCN(S(=O)(=O)c3cnc[nH]3)C2)cc1 (stereo not given) ?
WNV protease inh: 0.09; mHtt clearance: 70*; Cdc25B block: -7; MMP-13 inhibitor: 4; DUSP1 inh: -10

Results for CCOC(=O)C(C)n1cnc2c(cnn2-c2ccc(Cl)cc2)c1=O (stereo not given) ?
WNV protease inh: 1.1; Cdc25B block: -7; MMP-13 inhibitor: 0; DUSP1 inh: -19

Results for O=C(NCCc1nc2ccccc2[nH]1)c1ccco1 ?
WNV protease inh: -0.07; mHtt clearance: 30; Cdc25B block: 7; MMP-13 inhibitor: 2; DUSP1 inh: 11

What do the screens show for `CNCCCN1c2ccccc2CCc2ccccc21`?
WNV protease inh: -6.7*!; Cdc25B block: -2; MMP-13 inhibitor: 7; DUSP1 inh: -10

Results for COc1ccc(-c2cn3c(C)c(C(=O)Nc4cccc(C)n4)sc3n2)cc1 ?
WNV protease inh: -0.75; Cdc25B block: -13; MMP-13 inhibitor: -2; DUSP1 inh: 51*

How did Cc1nn(Cc2ccccc2)c(C)c1NC(=O)CSc1nc2sc3c(c2c(=O)n1C)CCC3 do in these assays?
WNV protease inh: -0.04; mHtt clearance: -11; Cdc25B block: -6; MMP-13 inhibitor: -1; DUSP1 inh: 50*

Results for CCOC(=O)c1c(C)n(C)c2ccc(OC)c(NC(=O)CN3CCCCC3)c12 ?
WNV protease inh: -3.4*; mHtt clearance: -30; Cdc25B block: 24; MMP-13 inhibitor: 11; DUSP1 inh: 17

Results for COc1ccc(CN(C(=O)CSc2nnc(-c3c[nH]c4ccccc34)o2)c2ccc(F)cc2)cc1OC ?
mHtt clearance: 55

What do the screens show for `CN(c1ccc(O)cc1)c1nc(-c2ccccc2)cs1`?
WNV protease inh: -0.79; Cdc25B block: -12; MMP-13 inhibitor: 20*; DUSP1 inh: 27

Results for Cn1c(CSc2nnc(SCc3ccccc3)s2)nc2ccccc21 ?
WNV protease inh: -1.1; mHtt clearance: -8; Cdc25B block: 74*; MMP-13 inhibitor: -3; DUSP1 inh: 24

How did COc1cccc(CNC(=O)c2ccccc2N)c1 do in these assays?
WNV protease inh: 0.5; mHtt clearance: 82*; Cdc25B block: -14; MMP-13 inhibitor: -101; DUSP1 inh: -2

How did O=C(Nc1ccc2c(c1)C(=O)N(c1ccccc1)C2=O)C1CCCO1 (stereo not given) do in these assays?
mHtt clearance: -72

How did CC(C)Oc1ccc(N2CC(C(=O)Nc3ccc(N4CCOCC4)cc3)CC2=O)cc1 (stereo not given) do in these assays?
mHtt clearance: -13

What do the screens show for `CC(C)C(C)NC(=O)CSc1nc2scc(-c3ccco3)c2c(=O)n1-c1ccccc1` (stereo not given)?
mHtt clearance: -25

Results for CCOC(=O)c1[nH]c2ccccc2c1NC(=O)CC ?
WNV protease inh: -4*; Cdc25B block: 0; MMP-13 inhibitor: -2; DUSP1 inh: 8

Results for COc1cccc(CNC(=O)C2CCN(S(=O)(=O)c3ccc(F)cc3)CC2)c1 ?
WNV protease inh: -0.39; mHtt clearance: -25; Cdc25B block: -15; MMP-13 inhibitor: 6; DUSP1 inh: 6

Results for CCOc1nnc(C)c2c(C)n(-c3ccc(Cl)cc3)nc12 ?
mHtt clearance: 74*

Results for Cc1ccc(CNc2oc(-c3ccco3)nc2S(=O)(=O)c2ccccc2)cc1 ?
mHtt clearance: 15

What do the screens show for `Cc1[nH]c2c(Cl)cccc2c(=O)c1CN1CCCC1`?
WNV protease inh: 0.41; Cdc25B block: 63*; MMP-13 inhibitor: -1; DUSP1 inh: -2

Results for Cc1cc(C)nc(N2CCCC(C(=O)NCCc3ccc(F)cc3)C2)n1 (stereo not given) ?
WNV protease inh: -0.12; Cdc25B block: 2; MMP-13 inhibitor: -7; DUSP1 inh: -21

What do the screens show for `Cc1ccc(S(=O)(=O)n2nc(OC(=O)c3ccco3)cc2N)cc1`?
WNV protease inh: -5.3*; Cdc25B block: 3; MMP-13 inhibitor: 0; DUSP1 inh: 3

How did CC1Cc2ccccc2N1C(=O)CSc1nnnn1C1CCCC1 (stereo not given) do in these assays?
mHtt clearance: 3

Results for CCN(Cc1ccccc1)C(=O)c1ccccc1C ?
WNV protease inh: -3.5*; mHtt clearance: -11; Cdc25B block: -23; MMP-13 inhibitor: 3; DUSP1 inh: 9

How did CN1CCN(C(=O)c2ccc3c(c2)N(Cc2ccc(Cl)cc2)C(=O)c2ccccc2S3=O)CC1 (stereo not given) do in these assays?
WNV protease inh: 0.78; Cdc25B block: -4; MMP-13 inhibitor: -8; DUSP1 inh: 1

What do the screens show for `Cc1ccc(C)c(N2CCN(C(=O)Cn3c(=O)[nH]c4ccsc4c3=O)CC2)c1`?
mHtt clearance: 1

Results for COc1cccc(C(C(=O)NCc2ccco2)N(Cc2ccco2)C(=O)Cn2nnc3ccccc32)c1 (stereo not given) ?
mHtt clearance: 80*

How did COC(=O)c1c(NC(=O)CC2NCCNC2=O)sc2c1CCCC2 (stereo not given) do in these assays?
WNV protease inh: -1.5; mHtt clearance: -6; Cdc25B block: 4; MMP-13 inhibitor: 2; DUSP1 inh: 28

How did COc1ccc2nc(S(=O)Cc3ncc(C)c(OC)c3C)[nH]c2c1 (stereo not given) do in these assays?
WNV protease inh: -0.69; Cdc25B block: -5; MMP-13 inhibitor: -31; DUSP1 inh: -2

How did CCOC(=O)C(CC(=O)O)N1CCCCC1 (stereo not given) do in these assays?
WNV protease inh: -3.1*; mHtt clearance: 25; Cdc25B block: -32; MMP-13 inhibitor: 6; DUSP1 inh: -22

Results for CCOc1ccc(Br)cc1CC(=O)O ?
WNV protease inh: 0.04; mHtt clearance: 75*; Cdc25B block: -18; MMP-13 inhibitor: 6; DUSP1 inh: -23
